Data reported in PubChem BioAssay.
The list shows a part of the results. Activity calls are given as the source filed them. Cut-off read from the data, not from the text of the source, unless noted: active = inhibition above about 25%; inactive = the rest. Numbered stars: 1 amine (or outer) side, 2 acyl side, 3 side chain; on linkers, the order of the positions; unused ones are H or OH. Bridge positions count the residues as written; N and C are the ends. Square brackets hold non-standard residues; d marks the D form. Peptide text beside a SMILES is read from it. ξ: configuration not given here. X1 = CC[C@H](CCC[C@@H](O)[C@@H](C)C(=O)O[C@H](C)[C@@H](C)C/C=C(C)/C(=C\C(=O)[*:1])OC)O[*:2]; NMeξIle = CC[C@H](C)C(NC)C(=O)O; NMeV = CN[C@H](C(=O)O)C(C)C; NMeS = CN[C@@H](CO)C(=O)O

Assays:
[1] = target: Nuclear receptor coactivator 3 (Homo sapiens) (UniProt Q9Y6Q9); assay: NCOA3 GAL4-fusion reporter inhibition – cell-based, luminescence, quadruplicate, confirmation (AID 588792;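 active = mean inhibition over 43.08%, the solvent-only control mean plus 3 SD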;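 note: 0% = DMSO treated cells and 100% = gossypol at 36 µM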); conditions: HEK293 GAL4-SRC3 luciferase reporter, at 3.6 µM, stronger effect = higher value
[2] = system: transactivating tegument protein VP16 (Human herpesvirus 1), Gal4-VP16 luciferase reporter; assay: repression of VP16-driven luciferase reporter – cell-based, luminescence, high throughput, counter-screen for SRC3 inhibitor project (AID 588794; in the data active = inhibition above about 30%); conditions: mammalian cells, at 3.6 µM, stronger effect = higher value
[3] = target: Nuclear receptor coactivator 1 (Homo sapiens) (UniProt Q15788); assay: NCOA1 GAL4-fusion reporter inhibition – cell-based, luminescence, quadruplicate, confirmation (AID 588820;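 active = mean inhibition above 46.68%, the untreated control wells mean plus 3 SD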;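 note: 0% = DMSO wells and 100% = gossypol 36 µM treated wells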); conditions: HEK293 GAL4-SRC1 luciferase reporter, at 3.6 µM, stronger effect = higher value
[4] = repression of VP16-driven luciferase reporter – cell-based, luminescence, high throughput, counter-screen for SRC1 inhibitor project (AID 588824); conditions: cell-based VP16 transactivation luciferase luminescence; at 3.6 µM; stronger effect = higher value
[5] = target: Photoreceptor-specific nuclear receptor (Homo sapiens) (UniProt Q9Y5X4); assay: retest of NR2E3-NCOR disrupting agonists – cell-based, luminescence, CHO-S two-hybrid, confirmation (AID 624378;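 active = average inhibition above a cutoff equal to the mean inhibition of all tested compounds plus one SD, cut at about 70% in these data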;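 note: 0% = DMSO in NR2E3 cells and 100% = DMSO in cells lacking NR2E3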); conditions: CHO-S mammalian two-hybrid NR2E3-NCOR, luciferase luminescence; at 3.98 µM; stronger effect = higher value
[6] = nonselective effects on VP16 transactivation – cell-based, luminescence, CHO-S, high throughput, counter-screen for NR2E3 agonist project, confirmation (AID 624379;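 active = mean inhibition above a cutoff equal to the average over all tested compounds plus one standard deviation, cut at about 70% in these data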;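 note: 0% = DMSO with VP16-transfected cells and 100% = DMSO with cells lacking VP16; higher means less reporter light so more repression of VP16 activity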); conditions: CHO-S GAL4-VP16 luciferase reporter, at 3.98 µM, stronger effect = higher value
[7] = system: transactivating tegument protein VP16 (Human herpesvirus 1); assay: compounds suppressing VP16-driven luciferase signal – cell-based, luminescence, single concentration, counter-screen for SRC2 inhibitor project (AID 652007; in the data active = inhibition above about 36%); conditions: cell-based VP16 transactivation luciferase reporter, at 8.9 µM, stronger effect = higher value
[8] = target: Nuclear receptor coactivator 2 (Homo sapiens) (UniProt Q15596); assay: inhibition of GAL4-SRC2 driven luciferase expression – cell-based, luminescence, HEK293, triplicate, confirmation (AID 652008;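 active = mean inhibition above 46.5%, the solvent-only control mean plus 3 SD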;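 note: 0% = DMSO-treated cells and 100% = Gossypol at 36 µM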); conditions: HEK293 GAL4-SRC2 luciferase reporter, at 8.9 µM, stronger effect = higher value
[9] = StAR promoter reporter inhibitors, counter-screen for LRH-1 inverse agonist project, cell-based, luminescence, high throughput (AID 651611; in the data active = inhibition above about 28%); conditions: StAR promoter luciferase reporter counterscreen, at 3.6 µM, stronger effect = higher value
[10] = target: Nuclear receptor subfamily 5 group A member 2 (Homo sapiens) (UniProt O00482); assay: NR5A2 activity suppression in reporter cells – cell-based, luminescence, confirmation (AID 651613; in the data active = inhibition above about 42%;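 note: HEK293T cells co-transfected with LRH-1 and StAR promoter luciferase reporter; 0% = vehicle wells and 100% = parental cells lacking receptor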); conditions: cell-based LRH-1 luciferase reporter, inverse agonism; at 3.6 µM; stronger effect = higher value
[11] = target: Steroidogenic factor 1 (Homo sapiens) (UniProt Q13285); assay: inverse agonism at SF1 nuclear receptor – cell-based, luminescence, high throughput, counter-screen for LRH-1 inverse agonist project (AID 651614; in the data active = inhibition above about 44%;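 note: cells cotransfected with StAR promoter reporter and SF1 expression vector; 0% = vehicle on cells with receptor and 100% = vehicle on cells lacking receptor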); conditions: cell-based SF1 luciferase reporter, at 3.6 µM, stronger effect = higher value
[12] = compounds suppressing VP16-driven luciferase signal – cell-based, luminescence, high throughput, counter-screen for LRH-1 inverse agonist project (AID 651615; in the data active = inhibition above about 33%); conditions: Gal4-VP16 luciferase reporter cells, at 3.6 µM, stronger effect = higher value
[13] = VP16-driven transactivation reporter suppression – cell-based, luminescence, HEK293, counter-screen for COUP-TFII antagonist project (AID 687007; in the data active = inhibition above about 13%); conditions: HEK293 Gal4-VP16 luciferase reporter, at 8.5 µM, stronger effect = higher value
[14] = target: COUP transcription factor 2 (Homo sapiens) (UniProt P24468); assay: retest of COUP-TFII reporter suppressors – cell-based, luciferase reporter, HEK293, triplicate, confirmation (AID 687008;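 active = mean inhibition over three repeats above a set limit taken from the earlier primary screen, cut at about 38% in these data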;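 note: 100% = cells given the luciferase reporter alone without the COUP-TF2 vector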); conditions: HEK293 NGFI-A luciferase reporter, luminescence; at 8.5 µM; stronger effect = higher value

Measured: inhibition

Nuclear receptor coactivator 1 (Homo sapiens), sequence (Q15788 whole entry, looked up, the tested form may be a part): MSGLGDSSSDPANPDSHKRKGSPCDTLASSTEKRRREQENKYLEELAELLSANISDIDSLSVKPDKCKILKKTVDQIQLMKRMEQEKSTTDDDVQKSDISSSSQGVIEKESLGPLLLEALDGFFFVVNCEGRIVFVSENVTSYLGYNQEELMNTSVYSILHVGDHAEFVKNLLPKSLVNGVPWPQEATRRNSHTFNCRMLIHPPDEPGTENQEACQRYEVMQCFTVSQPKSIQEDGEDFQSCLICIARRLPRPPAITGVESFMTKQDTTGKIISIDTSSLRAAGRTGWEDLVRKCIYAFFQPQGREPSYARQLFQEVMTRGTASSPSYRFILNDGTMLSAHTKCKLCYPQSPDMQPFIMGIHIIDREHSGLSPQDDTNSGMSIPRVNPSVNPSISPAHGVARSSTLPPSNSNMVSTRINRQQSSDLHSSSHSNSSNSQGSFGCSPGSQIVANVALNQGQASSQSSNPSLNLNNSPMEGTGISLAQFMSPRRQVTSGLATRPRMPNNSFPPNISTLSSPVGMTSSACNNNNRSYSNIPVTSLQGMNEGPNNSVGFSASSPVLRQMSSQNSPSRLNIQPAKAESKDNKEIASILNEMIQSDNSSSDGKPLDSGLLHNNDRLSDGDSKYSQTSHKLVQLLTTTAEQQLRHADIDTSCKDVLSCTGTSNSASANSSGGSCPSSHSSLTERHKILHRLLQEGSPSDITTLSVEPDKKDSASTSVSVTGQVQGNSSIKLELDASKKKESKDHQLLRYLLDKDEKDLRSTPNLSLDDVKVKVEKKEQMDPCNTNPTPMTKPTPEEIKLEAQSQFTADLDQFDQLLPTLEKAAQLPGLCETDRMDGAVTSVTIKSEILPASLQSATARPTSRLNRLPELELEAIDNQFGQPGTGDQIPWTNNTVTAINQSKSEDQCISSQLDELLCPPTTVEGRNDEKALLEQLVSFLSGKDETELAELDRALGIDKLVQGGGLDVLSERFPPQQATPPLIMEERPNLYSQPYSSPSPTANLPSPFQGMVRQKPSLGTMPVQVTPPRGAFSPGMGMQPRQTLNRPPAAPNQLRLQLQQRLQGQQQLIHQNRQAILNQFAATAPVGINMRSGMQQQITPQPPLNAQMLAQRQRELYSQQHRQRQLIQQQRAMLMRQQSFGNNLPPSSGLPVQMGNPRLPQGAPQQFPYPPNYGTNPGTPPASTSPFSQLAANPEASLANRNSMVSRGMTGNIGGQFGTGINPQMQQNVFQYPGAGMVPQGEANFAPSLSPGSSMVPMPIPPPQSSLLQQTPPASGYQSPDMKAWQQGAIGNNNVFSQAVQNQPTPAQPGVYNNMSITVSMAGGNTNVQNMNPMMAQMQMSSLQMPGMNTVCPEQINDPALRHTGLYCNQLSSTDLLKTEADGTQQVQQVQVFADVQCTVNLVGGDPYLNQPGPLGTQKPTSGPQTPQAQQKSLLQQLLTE
Nuclear receptor coactivator 2 (Homo sapiens), sequence (Q15596 whole entry, looked up, the tested form may be a part): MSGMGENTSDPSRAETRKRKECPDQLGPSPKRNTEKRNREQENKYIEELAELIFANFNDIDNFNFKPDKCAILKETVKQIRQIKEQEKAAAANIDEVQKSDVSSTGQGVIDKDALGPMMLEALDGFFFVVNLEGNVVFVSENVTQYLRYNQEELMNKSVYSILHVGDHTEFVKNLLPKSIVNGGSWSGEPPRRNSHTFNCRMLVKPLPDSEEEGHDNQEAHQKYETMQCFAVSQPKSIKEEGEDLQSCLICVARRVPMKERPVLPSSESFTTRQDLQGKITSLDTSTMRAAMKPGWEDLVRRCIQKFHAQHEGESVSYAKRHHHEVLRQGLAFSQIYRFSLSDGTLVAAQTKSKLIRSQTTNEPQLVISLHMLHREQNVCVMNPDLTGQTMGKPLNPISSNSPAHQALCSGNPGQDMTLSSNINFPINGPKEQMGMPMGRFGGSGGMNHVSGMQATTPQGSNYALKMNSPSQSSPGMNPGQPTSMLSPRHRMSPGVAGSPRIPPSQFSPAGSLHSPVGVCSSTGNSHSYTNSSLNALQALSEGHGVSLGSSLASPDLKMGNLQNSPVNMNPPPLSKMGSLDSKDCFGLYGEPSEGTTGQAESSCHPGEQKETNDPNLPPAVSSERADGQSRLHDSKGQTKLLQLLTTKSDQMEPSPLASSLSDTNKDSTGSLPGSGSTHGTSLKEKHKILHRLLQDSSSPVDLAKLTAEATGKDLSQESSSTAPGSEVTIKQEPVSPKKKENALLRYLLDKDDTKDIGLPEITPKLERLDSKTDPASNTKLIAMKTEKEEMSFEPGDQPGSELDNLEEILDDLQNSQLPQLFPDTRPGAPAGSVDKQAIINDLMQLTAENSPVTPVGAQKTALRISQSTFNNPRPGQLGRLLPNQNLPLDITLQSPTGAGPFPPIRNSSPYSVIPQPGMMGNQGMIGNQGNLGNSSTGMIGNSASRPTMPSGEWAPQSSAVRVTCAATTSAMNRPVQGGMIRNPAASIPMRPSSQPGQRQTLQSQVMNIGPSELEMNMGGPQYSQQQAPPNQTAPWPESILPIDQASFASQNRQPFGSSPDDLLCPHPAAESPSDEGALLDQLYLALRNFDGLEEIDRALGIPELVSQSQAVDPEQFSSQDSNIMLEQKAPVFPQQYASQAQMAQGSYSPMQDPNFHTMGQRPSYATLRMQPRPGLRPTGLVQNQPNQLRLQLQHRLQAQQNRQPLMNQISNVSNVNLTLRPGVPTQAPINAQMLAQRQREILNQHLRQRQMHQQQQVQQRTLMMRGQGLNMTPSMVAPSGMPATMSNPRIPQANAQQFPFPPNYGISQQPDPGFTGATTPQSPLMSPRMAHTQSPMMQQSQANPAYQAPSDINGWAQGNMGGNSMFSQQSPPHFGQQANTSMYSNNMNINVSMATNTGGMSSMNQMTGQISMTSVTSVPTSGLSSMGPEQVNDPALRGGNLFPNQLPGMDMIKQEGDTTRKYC
Steroidogenic factor 1 (Homo sapiens), sequence (Q13285 whole entry, looked up, the tested form may be a part): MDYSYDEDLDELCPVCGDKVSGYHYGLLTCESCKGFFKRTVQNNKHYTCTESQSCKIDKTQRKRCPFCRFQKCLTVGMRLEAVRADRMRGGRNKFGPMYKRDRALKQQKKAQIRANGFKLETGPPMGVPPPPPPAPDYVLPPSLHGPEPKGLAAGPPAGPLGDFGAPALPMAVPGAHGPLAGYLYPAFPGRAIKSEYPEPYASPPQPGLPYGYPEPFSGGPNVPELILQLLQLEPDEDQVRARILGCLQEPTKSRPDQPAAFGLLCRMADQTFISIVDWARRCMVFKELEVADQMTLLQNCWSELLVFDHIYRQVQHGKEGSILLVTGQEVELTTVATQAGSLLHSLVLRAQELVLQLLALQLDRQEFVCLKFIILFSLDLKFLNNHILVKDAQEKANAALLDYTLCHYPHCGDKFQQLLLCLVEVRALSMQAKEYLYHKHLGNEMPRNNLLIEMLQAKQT
Nuclear receptor subfamily 5 group A member 2 (Homo sapiens), sequence (O00482 whole entry, looked up): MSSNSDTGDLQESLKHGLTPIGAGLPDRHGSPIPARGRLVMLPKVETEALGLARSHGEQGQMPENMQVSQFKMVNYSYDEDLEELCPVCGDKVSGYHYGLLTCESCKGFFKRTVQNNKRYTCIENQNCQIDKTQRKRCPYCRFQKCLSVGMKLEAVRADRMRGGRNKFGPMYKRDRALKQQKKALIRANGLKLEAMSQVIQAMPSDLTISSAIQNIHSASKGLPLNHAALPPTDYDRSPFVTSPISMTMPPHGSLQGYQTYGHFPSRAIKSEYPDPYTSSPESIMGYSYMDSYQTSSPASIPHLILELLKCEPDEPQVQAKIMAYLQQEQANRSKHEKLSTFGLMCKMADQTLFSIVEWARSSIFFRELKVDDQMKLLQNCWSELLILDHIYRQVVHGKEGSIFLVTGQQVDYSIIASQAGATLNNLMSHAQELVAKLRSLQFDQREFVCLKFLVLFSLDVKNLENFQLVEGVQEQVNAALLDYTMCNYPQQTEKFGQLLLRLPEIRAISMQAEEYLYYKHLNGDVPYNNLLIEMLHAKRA
Photoreceptor-specific nuclear receptor (Homo sapiens), sequence (Q9Y5X4 whole entry, looked up): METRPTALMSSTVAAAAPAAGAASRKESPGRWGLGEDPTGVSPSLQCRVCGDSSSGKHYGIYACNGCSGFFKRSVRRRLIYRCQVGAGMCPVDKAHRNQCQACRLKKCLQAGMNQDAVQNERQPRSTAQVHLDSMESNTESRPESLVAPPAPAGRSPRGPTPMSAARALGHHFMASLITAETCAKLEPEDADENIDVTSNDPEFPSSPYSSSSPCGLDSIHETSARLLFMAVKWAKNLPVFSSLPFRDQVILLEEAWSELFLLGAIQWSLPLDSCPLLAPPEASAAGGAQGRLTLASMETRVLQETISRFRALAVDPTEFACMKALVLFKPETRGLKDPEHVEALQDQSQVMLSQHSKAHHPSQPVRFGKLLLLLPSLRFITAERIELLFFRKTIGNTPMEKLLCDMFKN
COUP transcription factor 2 (Homo sapiens), sequence (P24468 whole entry, looked up): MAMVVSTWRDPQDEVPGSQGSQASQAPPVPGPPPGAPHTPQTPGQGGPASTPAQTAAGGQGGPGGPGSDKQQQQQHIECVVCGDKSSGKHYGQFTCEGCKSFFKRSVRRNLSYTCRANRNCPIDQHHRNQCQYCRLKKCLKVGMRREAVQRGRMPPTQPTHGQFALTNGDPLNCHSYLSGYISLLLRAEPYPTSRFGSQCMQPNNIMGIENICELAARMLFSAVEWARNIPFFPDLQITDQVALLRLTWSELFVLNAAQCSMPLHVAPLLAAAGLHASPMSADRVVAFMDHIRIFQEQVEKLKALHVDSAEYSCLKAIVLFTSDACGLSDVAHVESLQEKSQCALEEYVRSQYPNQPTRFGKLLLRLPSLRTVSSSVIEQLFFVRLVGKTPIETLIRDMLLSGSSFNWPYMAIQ

CCOc1cc(/C=C(/C#N)c2ccc(Cl)cc2)cc(Cl)c1OCC(=O)O
active: [1] 51.4% | [2] 45.5% | [4] 36.9% | [6] 77.7% | [7] 77.6% | [8] 91%
inactive: [3] 29.6% | [5] 62.7%

OCCCNc1nccc(-c2cc(Nc3cccc(Cl)c3)ncn2)n1
active: [1] 95% | [2] 95.2% | [3] 83.5% | [4] 95.1% | [5] 100% | [6] 93.9% | [9] 88.5% | [10] 108% | [11] 96.5% | [12] 93.2% | [7] 57.9% | [8] 49.7%
inactive: [13] 6.3% | [14] 31.2%

S=C(NN=C(c1ccccc1)c1ccccn1)N(Cc1ccccn1)Cc1ccccn1
active: [1] 84% | [2] 87.2% | [3] 85% | [4] 89.7% | [9] 91% | [10] 105% | [11] 96.4% | [12] 77.2%

CC(=O)NC(c1ccc(Cl)cc1)c1ccc2cccnc2c1O (stereo not given)
active: [1] 83% | [2] 79.9% | [3] 80% | [4] 78.4% | [9] 89.2% | [10] 104% | [11] 91.2% | [12] 87%

COc1ccccc1C(=O)Nc1nc2ccccc2s1
active: [1] 85.4% | [2] 79.6% | [3] 56.6% | [4] 71% | [9] 85.9% | [10] 86.4% | [11] 88% | [12] 75.6%

COC(=O)c1cc2c(n1S(=O)(=O)c1ccc(C)cc1)C(=O)C(=O)c1[nH]cc(C(=O)OCc3ccccc3)c1-2
active: [1] 96.9% | [2] 93.6% | [3] 81.9% | [4] 93.2%

Cc1ccc(/C=C/C(=O)c2c(C)cc(C)[nH]c2=O)cc1
active: [1] 46.8% | [2] 40% | [3] 47% | [4] 46.4% | [9] 35.3% | [10] 42.8% | [11] 50.4% | [12] 60.4%

NC(=O)c1cccc(-c2cnc(N)c(C(=O)c3cccnc3)n2)c1
active: [1] 76.7% | [2] 49.5% | [3] 65.9% | [4] 48.5% | [9] 59.9% | [10] 72.6% | [11] 67.2% | [12] 72.7%

CCCCC(=O)NC(c1ccc(C(C)C)cc1)c1ccc2cccnc2c1O (stereo not given)
active: [1] 62% | [2] 61.1% | [3] 58.2% | [4] 66%

Cc1oc2c(F)c(F)c(F)c(F)c2c1S(=O)(=O)Nc1cccc(C(F)(F)F)c1
inactive: [1] -6.6% | [2] 11.6% | [3] 12.8% | [4] 4.85%
active: [5] 100% | [6] 93.3%

Nc1nc2c(nnn2C2CC(O)C(CO)O2)c(=O)[nH]1 (stereo not given)
active: [1] 78.7% | [9] 51.8% | [10] 53.9% | [11] 44.1%
inactive: [2] 13.7% | [3] 13.6% | [4] 3.11% | [12] 9.15%

O=C(Nc1ccc2c(c1)OCCO2)C1CCCC1
inactive: [1] 15.8% | [2] -21.9% | [3] -2.87% | [4] -33.3% | [5] 53.2% | [6] 13.8% | [7] -46%
active: [8] 51.9%

Cc1onc(-c2ccccc2)c1C(=O)NC(=S)NNC(=O)c1ccccc1O
active: [1] 54.8% | [2] 82% | [3] 66.5% | [4] 77.6% | [9] 70% | [10] 96.8% | [11] 83.4% | [12] 83.3%

Cc1cccc2sc(NNC(=O)c3ccc(S(=O)(=O)N4CC(C)CC(C)C4)cc3)nc12 (stereo not given)
active: [4] 34% | [10] 45% | [12] 40.9%
inactive: [1] 31% | [2] 23.7% | [3] 32.8% | [9] 25% | [11] 36.2%

Cc1cc(C(C)(C)C)cc(C)c1C[n+]1ccc2ccccc2c1
active: [2] 59.3% | [4] 53.3% | [9] 30.7% | [10] 99.2% | [11] 69.1% | [12] 72.7%
inactive: [1] 41.4% | [3] 11.7%

Cn1cc(/C=C/c2cc[n+](C)cc2)c2cc(Cl)ccc21
active: [2] 43.1% | [4] 38.8% | [9] 47.9% | [10] 81.2% | [11] 78.8% | [12] 73.9%
inactive: [1] 21.6% | [3] 21.5%

CC(=NNC(=S)Nc1cccc(C)c1)c1ccccn1
inactive: [3] 1.68%
active: [1] 65.8% | [2] 67.1% | [4] 66.7% | [9] 85.1% | [10] 99.3% | [11] 92.4% | [12] 68.8%

CC[C@@H]1CCC[C@@H](O)[C@@H](C)C(=O)O[C@H](C)[C@@H](C)C/C=C(C)/C(OC)=C\C(=O)N(C)C([C@@H](C)CC)C(=O)N(C)[C@@H](C(C)C)C(=O)N(C)[C@@H](COC)C(=O)N2CCC[C@H]2C(=O)N(C)[C@@H](C(C)C)C(=O)N2CCC[C@H]2C(=O)O1 (stereo not given in full) ([NMeξIle][NMeV][NMeS](Me)P[NMeV]P; linker N-C via X1)
active: [1] 79.9% | [2] 86.5% | [3] 57.1% | [4] 87.5% | [9] 83% | [10] 104% | [11] 94.8% | [12] 93.1%
